Experimental data published in ChEMBL document CHEMBL4513216, “Probing the Open Global Health Chemical Diversity Library for Multistage-Active Starting Points for Next-Generation Antimalarials” (ACS Infect Dis, 2020).
Out of some 69,000 compounds screened, about 8,600 (12%) showed an effect of 50% or more. What follows is part of a selection rich in strong results, with near analogues and random picks from the rest.

system: Plasmodium berghei; experiment: Screen against P. berghei liver stage (PbLuc), transformed with Luciferase, at 10uM; assay type: functional, HepG2; settings: tested at 10 uM

Structure (SMILES) | INHIBITION [%]
CC(=O)Cc1c(C)nn(-c2cncc(C(N)=O)c2)c1C | -27.5
Cc1noc(-c2ccc(N(C)Cc3ccncn3)nc2)n1 | 26.4
COc1ccc(CNC(=O)NCC(=O)NC2CC2)c(C(F)(F)F)c1 | 26.6
COC[C@@]12CCO[C@@H]1CCN(Cc1ccc(C)s1)C2 | 55.7
CN(C)C(=O)c1ccc(C(C(=O)O)N(C)Cc2ccccc2Cl)cc1 (stereo not given) | 44.3
Cc1ccc(C(=O)N2CCC3(CC2)COCCN(S(C)(=O)=O)C3)cc1C | -4.88
O=C(CCn1ccc2cc(Br)ccc21)NC[C@@H]1CCCN2CCCC[C@H]12 | 49
CCn1ccc(C(=O)N2CCCN(Cc3ccccc3F)CC2)cc1=O | 73.4
Cc1nc(CC(=O)N2CCC(c3ccn4nccc4n3)CC2)cs1 | 23.9
CC(Cn1ccnc1)NC(=O)Cc1ccc2c(c1)OCCO2 (stereo not given) | -21.8
COCCN(C)c1cnn(C)c(=O)c1Br | 17.5
O=C(NC1CCCN(Cc2c(F)cccc2F)C1)c1cnccn1 (stereo not given) | 23.7
CN1CC(=O)N(c2ccccc2)CC12CCN(C(=O)CC1CC1)C2 (stereo not given) | 4.68
NC(=O)CN1CCCC(c2ccnc(Nc3ncccn3)c2)C1 (stereo not given) | 37.55
Oc1ccccc1-c1n[nH]c(C2CCCO2)n1 (stereo not given) | -3.11
O=C(CCc1nc(-c2cccnc2)no1)NCC1CCN(C2CC2)C1 (stereo not given) | 11
CNCC(=O)Nc1cccc(-c2cnc(NCCO)nc2)c1 | 23.4
CN1CCC(c2cccc(C(=O)N(C)C)n2)CC1 | 16.5
CCC(C(=O)NCc1csc(-c2ncccn2)n1)n1cccn1 (stereo not given) | 60.4
OC1CCCN(CCNc2ncc(Cl)cc2F)C1 (stereo not given) | 22.1
Cc1cnc(NC(=O)N2CCCCCC2)s1 | -9.54
COc1ccc(C(=O)N2CC[C@H](CO)[C@H](O)C2)c(C)c1 | 16.8

Structure (SMILES) | INHIBITION [%]
CCS(=O)(=O)N1CCn2cc(CN(C)Cc3ccco3)nc2C1 | 47.4
Cc1cnn(CC2CCCCN2C(=O)Cc2ccc(C#N)cc2)c1 (stereo not given) | 2.97
CCOc1cc2c(cc1CNC(Cc1cccs1)c1nccs1)OCO2 (stereo not given) | 52
Cc1occc1CNC(=O)C1(C)CCCN(C(=O)c2ccccc2)C1 (stereo not given) | 58.3
CC(=O)N1CCc2c(nc(N(C)C)nc2NCc2cccs2)C1 | 61.9
Cc1ncccc1C(=O)NCC(C)Oc1ccc(F)cc1 (stereo not given) | 10.1
O=C(NCc1cccnc1)[C@H]1C[C@@H]2CCN(c3ccncn3)C[C@H]2O1 | 48
CN(C)CC1CN(C(=O)CCc2ccccc2)Cc2nccn2C1 (stereo not given) | -41.8
CS(=O)(=O)NC[C@]12COC[C@H]1CN(C(=O)C1CC=CC1)C2 | 23.1
Cc1cc(C(F)(F)F)c2c(=O)n(Cc3cc(C)on3)n(C)c2n1 | 42.1
Cc1ccc(-c2ccsc2C(=O)NC2CCS(=O)(=O)C2)cc1 (stereo not given) | -63.5
O=C(CNC(=O)c1ccccc1Cl)Nc1nccs1 | -9.72
NCC(=O)N1CCCC1c1n[nH]cc1-c1ccccc1F (stereo not given) | 10.9
Cn1ccnc1C1CCCN(C(=O)c2ccncc2F)C1 (stereo not given) | 42.5
Cn1cc(CN2CCCC3(CCN3S(C)(=O)=O)C2)cn1 (stereo not given) | 28.7
Cn1ccnc1C(=O)N1CCC2(CC1)CC(Oc1cccnc1)CO2 (stereo not given) | 32.4
NC(=O)c1ccc(N2CCCCC2)c(NC(=O)c2ccc(Br)cc2)c1 | 39.5
Cc1cccc(OC2CN(C(=O)C3CC(=O)N(C(C)(C)C)C3)C2)c1 (stereo not given) | 25.5
Cc1cc(C)nc(C2CCN(C(=O)c3c(C)noc3C)C2)n1 (stereo not given) | -8.12
COc1ccc(CNc2c(N3CCN(C(C)=O)CC3)c(=O)c2=O)cc1 | 54
CC(C)N1CCCC2(CCN(Cc3nncn3C(C)C)C2)C1=O (stereo not given) | -27.4
CC(C)COC(=O)N1CC(=O)N(Cc2ccco2)CC(O)C1 (stereo not given) | 47.2

Structure (SMILES) | INHIBITION [%]
CC(C)n1ncc2c1NC(=O)CC21C(=O)Nc2c(Br)cc(Cl)cc21 (stereo not given) | 59.3
Cc1nc(NC(=O)N(C)Cc2ccoc2)nn1C | -10.9
O=C(CC1COCCN1)N1CCC2(CCc3ccccc32)CC1 (stereo not given) | -60.2
CN1CCCc2cc(CNC(=O)c3cc[n+]([O-])cc3)ccc21 | 53.9
Cc1cc(C(=O)N2CCN(Cc3ccco3)C(CCO)C2)cc(=O)[nH]1 (stereo not given) | 52.1
Cc1nc(C)n(CCNS(=O)(=O)NCc2ccccc2)n1 | 49.9
COC(=O)c1oc(CNC(C)(C)CO)cc1C | -3.35
CSc1ccccc1C(=O)N1CCN(C)C2(CCC(=O)N(C)CC2)C1 (stereo not given) | 46.7
Cc1ccc(OCCN(C)Cc2nccn2C)c(C)c1 | 55
Cc1cnn(CCNCc2nc(-c3ccccn3)no2)c1 | -50.5
Cc1ncccc1Oc1ncnc(N2CCC3(CCCO3)CC2)c1C | -5.12
Cc1ccc(CCc2nc(C3CCOC3)no2)o1 (stereo not given) | 29
Cc1cc(NCCOCCS(C)(=O)=O)nc2ccccc12 | 46.6
COc1cccc([C@H]2CN(C(=O)c3nnc4n3CCCC4)C[C@@H]2N)c1 | 58.1
c1csc(N2CCCN(c3nccn4cnnc34)CC2)n1 | -27.8
CNc1ccc(Cl)cc1C(=O)N1CCC(Cn2cc(CN)nn2)CC1 | 21.2
O=C(c1ccoc1)N1CCC2(CCCN(c3ncc(F)cn3)C2)C1 (stereo not given) | 53
CCc1nc(C2CCCN2Cc2ccn(C)c(=O)c2)no1 (stereo not given) | 21.255
Cc1oc2c(c1C(=O)N1CC[C@H](O)[C@]3(CCCO3)C1)CCCC2 | 3.75
O=C(c1cc(-c2cccs2)nc2ccccc12)N1CCN(CCO)CC1 | 68.4
CC(C)Cc1noc(CN2CCN(S(C)(=O)=O)CC2)n1 | 32.78
O=C(NCc1ccncc1)Nc1cc(C(F)(F)F)c[nH]c1=O | 11.083

Structure (SMILES) | INHIBITION [%]
CN(C)CC(=O)N1CCCCC1c1nc(N)ncc1-c1ccccc1 (stereo not given) | 12.3
COc1cccc(CN2CCC(c3nnc(-c4cnc(C)cn4)o3)C2)c1 (stereo not given) | 29.3
O=C(N1CCCC1)N1CCC2(CCCN(CCOc3ccccc3)C2)C1 (stereo not given) | 69.9
Cc1nn(CC(=O)N(C)Cc2nncn2C(C)C)c(=O)c2ccccc12 | -7.27
CC(=O)N1CCCCC1c1nnc2n1CCNC2 (stereo not given) | 38.3
O=C(c1ccc2c(c1)CCCC2)N1CCCC(n2cncn2)C1 (stereo not given) | 19.6
Cc1cc(S(C)(=O)=O)c(C)c(S(=O)(=O)N2CCCC(C)C2)c1 (stereo not given) | 63
CN(Cc1noc(C2CC2)n1)C1CCN(Cc2cccc(F)c2F)C1 (stereo not given) | -31.96
Cc1n[nH]c(C)c1-c1cc(-c2cc[nH]c2)nc(N)c1C#N | 28
Cn1ccnc1CN1CCC(Cc2ccccn2)CC1 | 38.2
CCOCCCNC(=O)CN(c1ccc(C)c(C)c1)S(C)(=O)=O | 18.4
CC(C)N(C)Cc1cnc2n1CCN(C(=O)Cc1ccccn1)C2 | 24.3
CN1CCOC(CNCc2ccccc2OCc2ccccn2)C1 (stereo not given) | -10.193
COc1ccc(Cn2c(C3CCNCC3)cc3cccnc32)cc1 | 36.8
CNC(=O)[C@@H]1C[C@@H](n2cc(-c3ccc(Cl)cc3)nn2)CN1 | 43.9
CC(=O)N1CCC(C(=O)NCc2ncc(-c3ccccc3)o2)CC1 | 83.2
O=C(c1nc(Cc2c[nH]c3ccccc23)no1)N1CCOCC1 | 29.9
Cc1cc(-c2cnc(N3CCOCC3)nc2-c2cccnc2C)on1 | -2.11
O=c1c(NCCNCCO)c(N2CCN(c3ccc(F)cc3)CC2)c1=O | 23
NC(=O)C1CCN(C(=O)NCc2csc(Br)c2)CC1 | 16.9975
c1nc(CNC2CCOCC2)c2n1CCCN(CC1CC1)C2 | 45.1
CC(C)C(N)CNS(=O)(=O)Cc1cccc2cccnc12 (stereo not given) | 24.2

Structure (SMILES) | INHIBITION [%]
Cc1ccc(CC(=O)N2CCCC(c3n[nH]c4nccnc34)C2)cc1 (stereo not given) | 44.8
CC(C)N1CCC[C@H]1C(=O)NCC1CCN(c2cnn(C)c(=O)c2)CC1 | 15.1
Cc1c(C(=O)N2C[C@@H](CN(C)CCO)[C@@H](CO)C2)sc2ccccc12 | 32.1
CCn1ccc(-c2nnc(SCC(=O)Nc3ccc(C)cc3)n2CC)n1 | 7.38
CN(Cc1ncc(C(C)(C)C)o1)CC1CCCN1c1cccnn1 (stereo not given) | 86.6
O=C(c1ccc2c(c1)CCCC2)N1CCn2ncnc2C1 | -0.275
Cc1cnc2n(c1=O)C(CC(=O)NCc1cccs1)CS2 (stereo not given) | 6.09
CC[C@@H](CO)Nc1nccc(-c2cnc3sc(C)cn3c2=O)n1 | 11.5
Cc1ccc(N2CCO[C@H]3CN(Cc4ccncc4)C[C@H]32)nn1 | 22.7
O=C(c1ccoc1)N1CCOC2(COCCN(CC3CC3)C2)C1 (stereo not given) | 71.3
O=C(NCCc1nnc2n1CCC2)NCC1(c2ccc(F)cc2)CC1 | 9.63
CC(Cn1ccnc1)NC(=O)N(C)Cc1ccc2c(c1)OCCO2 (stereo not given) | 36.1
CS(=O)(=O)NCCC1CCCCN1C(=O)NCCc1ccccn1 (stereo not given) | -25.6
CCCNC(=O)CCNC(=O)N1CCc2c(F)ccc(F)c2C1 | 71.7
Cc1cc(C)n(CCN2CCC(N(C)Cc3noc(C4CC4)n3)C2)n1 (stereo not given) | 68.5
O=C(c1ncn2c1CNS(=O)(=O)c1ccccc1-2)N1CCCCC1 | 7.24
Cc1noc(C)c1CN1C[C@H](OCC2CCN(C)CC2)[C@H]2COC[C@H]21 | -12.2
O=S(=O)(C1CC1)N1CCC2(CCCN(c3ncccn3)C2)C1 (stereo not given) | 19.6
Cc1nn(C)c(C)c1C(=O)NCc1cccnc1OC1CCCC1 | 37.6
O=C1[C@H]2CN(Cc3ccccn3)C[C@H]2CN1c1ccsc1 | 56.7
Cc1ccc2c(c1)c(CNC(=O)C1CC(=O)N(C3CC3)C1)nn2C (stereo not given) | -6.34
COc1ccccc1N1CCN(C(=O)CCn2ccnc2C)CC1(C)C | 6.31
